Key:
Experiment in all cases: PBM binding z-score (relative to random genomic background probes); higher = stronger binding; sequences stand for … in GC…GCGATTGACAGCGTAGAATGAAGG
[1] = test system: RARb homodimer (NR concentration 270 nM)
In short: (§1)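 Antibodies against each partner of ligand-free nuclear receptor dimers (one per run) detected binding on custom Agilent 4×180K protein-binding microarrays after 1 h incubation. The double-stranded probes had 34-nt variable regions carrying direct-repeat seeds, single-nucleotide variants, half-site ablations and random human genomic background sequences. Binding z-scores, from regression-normalized fluorescence, use the random background probes as reference.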

[2] = test system: RARg:RXRa (NR concentration 270 nM, RXRa partner concentration 90 nM)
In short: as §1

[3] = test system: RARg homodimer (NR concentration 270 nM)
In short: as §1

[4] = test system: RXRa DBDmut IVT, anti-RXR (DBD mutation: RXRa K156A/R161A, NR concentration 90 nM)
In short: as §1

[5] = test system: RXRa homodimer (NR concentration 180 nM)
In short: as §1

[6] = test system: THRa:RXRa (NR concentration 90 nM, RXRa partner concentration 90 nM)
In short: as §1

[7] = test system: THRa homodimer (NR concentration 90 nM)
In short: as §1

[8] = test system: VDR homodimer (NR concentration 270 nM)
In short: as §1

TAGCCTAGGTGAGATCGGGCCAGTATACGCTATA
PBM binding z-score [1]: -0.246 | PBM binding z-score [2]: -0.235 | PBM binding z-score [3]: 0.0324 | PBM binding z-score [4]: -1.2 | PBM binding z-score [5]: -0.204 | PBM binding z-score [6]: 1.52 | PBM binding z-score [7]: -0.733 | PBM binding z-score [8]: -0.357

TCGAGTAGGTTACCAATGGAGCATTCAGCTTTCT
PBM binding z-score [1]: -0.304 | PBM binding z-score [2]: 0.18 | PBM binding z-score [3]: 0.258 | PBM binding z-score [4]: 0.293 | PBM binding z-score [5]: 0.319 | PBM binding z-score [6]: -0.213 | PBM binding z-score [7]: -0.898 | PBM binding z-score [8]: -0.759

CGACAAAGTTCAAGGTAACGTAACAGAAAGCAGC
PBM binding z-score [1]: 3.7 | PBM binding z-score [2]: 5.27 | PBM binding z-score [3]: 5.99 | PBM binding z-score [4]: 4.29 | PBM binding z-score [5]: 4.69 | PBM binding z-score [6]: 2.8 | PBM binding z-score [7]: 1.02 | PBM binding z-score [8]: 3.11

TTACCAAGGTGAGGGTCGTTGATCCCTCTGTAGA
PBM binding z-score [1]: 0.945 | PBM binding z-score [2]: 0.785 | PBM binding z-score [3]: 0.443 | PBM binding z-score [4]: -0.138 | PBM binding z-score [5]: 1.37 | PBM binding z-score [6]: 1.8 | PBM binding z-score [7]: 0.423 | PBM binding z-score [8]: 0.171

TTACCACGGTGAGCTGAGGTCGTTGATCCAACTC
PBM binding z-score [1]: 0.63 | PBM binding z-score [2]: 0.212 | PBM binding z-score [3]: -0.116 | PBM binding z-score [4]: -0.00262 | PBM binding z-score [5]: 0.759 | PBM binding z-score [6]: 3.24 | PBM binding z-score [7]: 1.31 | PBM binding z-score [8]: 1.64

ATCTCTAGGTAACAGGTTCAGTGAAAGAGAGGAC
PBM binding z-score [1]: 1.15 | PBM binding z-score [2]: 0.818 | PBM binding z-score [3]: 0.667 | PBM binding z-score [4]: 0.757 | PBM binding z-score [5]: 0.828 | PBM binding z-score [6]: 1.58 | PBM binding z-score [7]: 1.34 | PBM binding z-score [8]: 2.78

TCTCGGAGGACACGAAGGTCAGATCTTTCCAGAG
PBM binding z-score [1]: 3.7 | PBM binding z-score [2]: 3.45 | PBM binding z-score [3]: 4.36 | PBM binding z-score [4]: 1.15 | PBM binding z-score [5]: 2.48 | PBM binding z-score [6]: 2.94 | PBM binding z-score [7]: 0.979 | PBM binding z-score [8]: 2.36

GCTAGTTGGTTAGTAAAAGGTCACACACCGGTCG
PBM binding z-score [1]: 4.86 | PBM binding z-score [2]: 4.87 | PBM binding z-score [3]: 4.08 | PBM binding z-score [4]: 0.675 | PBM binding z-score [5]: 5.33 | PBM binding z-score [6]: 3.66 | PBM binding z-score [7]: 2.08 | PBM binding z-score [8]: 1.85

CTACCAAGGTAAACAAGGTCGTTGATTACTATTC
PBM binding z-score [1]: 1.18 | PBM binding z-score [2]: 0.545 | PBM binding z-score [3]: 0.535 | PBM binding z-score [4]: 1.34 | PBM binding z-score [5]: 1.06 | PBM binding z-score [6]: 3.2 | PBM binding z-score [7]: 1.5 | PBM binding z-score [8]: 2.04

ACAAGTTGGTCAGCTGAGGTCACACACAATTCGG
PBM binding z-score [1]: 4.58 | PBM binding z-score [2]: 4.2 | PBM binding z-score [3]: 3.99 | PBM binding z-score [4]: 2.18 | PBM binding z-score [5]: 4.19 | PBM binding z-score [6]: 5.13 | PBM binding z-score [7]: 5.16 | PBM binding z-score [8]: 3.37

TGTCAAAGTTAAAAGGTAACGTAAGTATCCACAC
PBM binding z-score [1]: 0.641 | PBM binding z-score [2]: 1.31 | PBM binding z-score [3]: 1.09 | PBM binding z-score [4]: -0.392 | PBM binding z-score [5]: 1.22 | PBM binding z-score [6]: 1.72 | PBM binding z-score [7]: -0.237 | PBM binding z-score [8]: -0.239

CAAACTAGGACACCGGAAGGTCAAAGTCCGCATG
PBM binding z-score [1]: 4.14 | PBM binding z-score [2]: 4.12 | PBM binding z-score [3]: 3.83 | PBM binding z-score [4]: 0.721 | PBM binding z-score [5]: 3.58 | PBM binding z-score [6]: 3.71 | PBM binding z-score [7]: 2.1 | PBM binding z-score [8]: 2.92

CCTTACGGGTCATTCCAGGTTATAGCATCGGAGT
PBM binding z-score [1]: 3.03 | PBM binding z-score [2]: 4.52 | PBM binding z-score [3]: 4.25 | PBM binding z-score [4]: 2.86 | PBM binding z-score [5]: 5.2 | PBM binding z-score [6]: 5.12 | PBM binding z-score [7]: 0.692 | PBM binding z-score [8]: 2.59

CTGCCAAGGTGAACAAGGTCGTTGATTACTATTC
PBM binding z-score [1]: 2 | PBM binding z-score [2]: 1.66 | PBM binding z-score [3]: 1.29 | PBM binding z-score [4]: 1.04 | PBM binding z-score [5]: 1.58 | PBM binding z-score [6]: 3.07 | PBM binding z-score [7]: 1.67 | PBM binding z-score [8]: 1.56

TCTGCTAGGTCAACGATGGTCGGCTAATCTGCTA
PBM binding z-score [1]: 3.13 | PBM binding z-score [2]: 3.75 | PBM binding z-score [3]: 5.24 | PBM binding z-score [4]: 0.92 | PBM binding z-score [5]: 2.64 | PBM binding z-score [6]: 2.7 | PBM binding z-score [7]: 0.478 | PBM binding z-score [8]: -0.232

CCGACTGGGGCAAAGCTTACCATACTCAGTACGA
PBM binding z-score [1]: -0.047 | PBM binding z-score [2]: 0.0271 | PBM binding z-score [3]: 0.339 | PBM binding z-score [4]: 0.525 | PBM binding z-score [5]: -0.115 | PBM binding z-score [6]: -0.341 | PBM binding z-score [7]: -0.519 | PBM binding z-score [8]: -0.448

CTACCAATGTGAACAAGGTCGTTGATTACTATTC
PBM binding z-score [1]: 1.33 | PBM binding z-score [2]: 0.629 | PBM binding z-score [3]: 0.564 | PBM binding z-score [4]: 1.83 | PBM binding z-score [5]: 1.08 | PBM binding z-score [6]: 2.17 | PBM binding z-score [7]: 1.33 | PBM binding z-score [8]: 2.32

Source: the supplement of paper PMC6555819
